According to PubChem BioAssay AID602250 (The Scripps Research Institute Molecular Screening Center, 2012):
Screen size: about 360,000 compounds; about 2,200 (0.61%) were called active. The sample holds actives, similar compounds and a random draw of the others, so the mix is not that of the screen. Values without a mark were called inactive.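 The calls were made as follows: active = inhibition above a per-plate cutoff, the plate's mean sample inhibition plus 3 SD (cut at about 24% in these data); inactive = the rest.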

Assay: nonselective inhibitors of ATP calcium response in CHO-K1, primary screen, counter-screen for M1 antagonist project, cell-based, Fluo-8 calcium fluorescence, full deck, 1536-well (AID 602250);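 also: 0% = DMSO plus EC80 ATP and 100% = DMSO alone without ATP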
Conditions: CHO-K1 parental, ATP-induced calcium, Fluo-8 fluorescence; at 3 µM; stronger effect = higher value

Row | SMILES | inhibition
1 | O=c1[nH]cccc1-c1nc2ccccc2n1Cc1ccc(Cl)cc1 | 6.91%
2 | COc1cc(C(c2c(NC(=O)c3ccco3)sc(C)c2C)N2CCOCC2)cc(OC)c1OC (configuration not stated) | 5.36%
3 | CCOC(=O)c1c(N=CN(C)C)c(C#N)c2n1CCCC2 | -8.04%
4 | CCOC(=O)C1CCN(C(=O)c2ccc3c(=O)n4nc(Nc5ccccc5CC)sc4nc3c2)CC1 | -9.89%
5 | Cc1ccc(Sc2cc(N3CCOCC3)nc(-c3ccccc3)n2)cc1 | -3.23%
6 | Cc1csc(NC(=O)C2CCCN2C(=O)OCC(C)C)n1 (configuration not stated) | 17%
7 | Nc1c(N(Cc2ccco2)C(=O)c2cccc(F)c2)c(=O)[nH]c(=O)n1Cc1ccccc1 | 0.73%
8 | COc1cc(C(=O)NCCOC(=O)c2cccc(N(C)C)c2)cc(OC)c1OC | -4.91%
9 | CCCN(C(=O)CSc1nnnn1C)c1c(N)n(Cc2ccccc2)c(=O)[nH]c1=O | 4.6%
10 | CCOC(=O)C1CN(S(=O)(=O)c2ccc(F)cc2)C1 | 0.12%
11 | COc1c(O)cc2oc(-c3ccc(O)c(O)c3)cc(=O)c2c1O | 24.9% (active)
12 | CC(C)OCCCNc1ncnc2c1[nH]c1ccc(F)cc12 | 26.5% (active)
13 | CN1OC(COC(=O)c2ccc(Cl)cc2)CC1c1ccccc1 (configuration not stated) | 28.7% (active)
14 | Cc1ccc(S(=O)(=O)c2c[nH]c3ccc(Cl)cc3c2=O)cc1 | 0.53%
15 | O=C(CN1CCN(S(=O)(=O)c2ccc3ccccc3c2)CC1)NC(=O)NC1CCCCC1 | -2.87%
16 | Cc1c(Cl)cccc1NC(=O)NCc1ccc(C)n1C | 3.33%
17 | CCOC(=O)C1=CC[C@@H](c2ccccc2)N(S(=O)(=O)c2ccc(C)cc2)[C@H]1c1cccc(OC)c1 | 8.14%
18 | O=C(Cn1nc(C(F)(F)F)c2c1CCC2)NCc1ccc(F)cc1 | 25% (active)
19 | CN(Cc1cnccn1)C(=O)c1cc(COc2cccc(C(F)(F)F)c2)on1 | -4.38%
20 | CCOC(=O)C(Cc1ccc(N)cc1)N1C(=O)c2ccccc2C1=O (configuration not stated) | 25.2% (active)
21 | O=C(CC(O)(C(F)(F)F)C(F)(F)F)Nc1ccc(Cl)c(Cl)c1 | 42.9% (active)
22 | COc1ccc(C(=O)C2CCCN(C(=O)c3cc(C)on3)C2)cc1F (configuration not stated) | -2.55%
23 | O=C(NN1C(=O)C2CCCCC2C1=O)c1ccco1 (configuration not stated) | -4.97%
24 | Cc1cc(C)n2c(Nc3c(C)cccc3C)c(CCc3ccccc3)nc2n1 | 2.51%
25 | COc1ccc(C(C#N)Nc2ccccc2C)cc1 (configuration not stated) | -8.31%
26 | COC(=O)C1=C(N)Oc2cc(C)oc(=O)c2C1c1cccnc1 (configuration not stated) | -3.67%
27 | COCCNC(=O)/C(C#N)=C/c1cccc(OCc2ccccc2)c1 | -9.6%
